Several values for one entry are separate records, joined by “and”; a condition that tells them apart may be missing. Identical values can stand only once. About 2,000 (36%) of roughly 5,500 compounds were called active. Inconclusive results (about 18%) are left out. Rule as the data show it: active = normalized growth mostly below about 0.91 (no sharp cut-off); inconclusive = no clear call, values can overlap the other calls; inactive = mostly above about 0.92. The list shows a part of the results.
Test: chemical genetic growth profiling, strain panel (AID 1159580);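 also: tested at 20 µM; growth read once vehicle control cultures reached saturation at 30 °C; 1 = growth at the plate median or of vehicle wells; lower values mean less growth of the strain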
Settings: S. cerevisiae deletion strains, growth OD

Measured: normalized growth

CCc1cc(C(N)=S)ccn1
inactive: locus YAL021C, strain ccr4, hits give low values 1 | locus YAL026C, strain drs2, hits give low values 1 | locus YAL030W, strain snc1, hits give low values 0.994 | locus YBL061C, strain skt5, hits give low values 1.01 | locus YBR009C, strain hhf1, hits give low values 1 | locus YBR021W, strain FUR4, hits give low values 1.06 | locus YBR023C, strain chs3, hits give low values 1.02 | locus YBR171W, strain sec66, hits give low values 1 | locus YBR229C, strain ROT2, hits give low values 0.953 | locus YBR231C, strain swc5, hits give low values 1.04 | locus YBR279W, strain paf1, hits give low values 1 | locus YCL011C, strain gbp2, hits give low values 1.01 | locus YCL016C, strain dcc1, hits give low values 1 | locus YCL061C, strain MRC1, hits give low values 1.01 | locus YCL069W, strain vba3, hits give low values 0.991 | locus YCR088W, strain abp1, hits give low values 1 | locus YDL005C, strain med2, hits give low values 1 | locus YDL035C, strain GPR1, hits give low values 1.01 | locus YDL040C, strain nat1, hits give low values 0.998 | locus YDL074C, strain BRE1, hits give low values 0.991 | locus YDL101C, strain DUN1, hits give low values 0.981 | locus YDL134C, strain PPH21, hits give low values 0.985 | locus YDL185W, strain tfp1, hits give low values 0.976 | locus YDL192W, strain arf1, hits give low values 0.981 | locus YDR001C, strain nth1, hits give low values 1 | locus YDR069C, strain doa4, hits give low values 0.978 | locus YDR101C, strain arx1, hits give low values 0.93 | locus YDR137W, strain rgp1, hits give low values 1.02 | locus YDR150W, strain NUM1, hits give low values 0.983 | locus YDR159W, strain sac3, hits give low values 0.953 | locus YDR162C, strain NBP2, hits give low values 1 | locus YDR195W, strain ref2 0.979 | locus YDR297W, strain sur2, hits give low values 1 | locus YDR318W, strain mcm21, hits give low values 1 | locus YDR334W, strain swr1, hits give low values 1.01 | locus YDR335W, strain msn5, hits give low values 0.996 | locus YDR388W, hits give low values 0.995 | locus YDR392W, strain spt3, hits give low values 0.938 | locus YDR502C, strain sam2, hits give low values 0.98 | locus YEL003W, strain gim4, hits give low values 0.998 | locus YEL037C, strain rad23, hits give low values 0.999 | locus YEL061C, strain CIN8 (second series), hits give low values 0.994 | locus YEL061C, strain CIN8, hits give low values 0.959 | locus YER015W, strain faa2, hits give low values 1.01 | locus YER016W, strain bim1, hits give low values 0.957 | locus YER110C, hits give low values 0.98 | locus YER111C, strain swi4, hits give low values 0.996 | locus YER155C, strain BEM2 (second series), hits give low values 0.943 | locus YER155C, strain BEM2, hits give low values 0.99 | locus YER167W, strain BCK2, hits give low values 0.994 | locus YFR010W, strain ubp6, hits give low values 1 | locus YGL078C, strain dbp3, hits give low values 0.986 | locus YGL086W, strain mad1, hits give low values 0.964 | locus YGL167C, strain pmr1, hits give low values 1 | locus YGL173C, strain kem1, hits give low values 0.995 | locus YGL227W, strain vid30, hits give low values 1.01 | locus YGL240W, strain doc1, hits give low values 0.978 | locus YGL248W, strain PDE1, hits give low values 0.989 | locus YGL253W, strain hxk2, hits give low values 1.01 | locus YGR135W, strain pre9, hits give low values 1.05 | locus YGR252W, strain gcn5, hits give low values 1.14 | locus YHR013C, strain ard1, hits give low values 1.05 | locus YHR027C, strain rpn1, hits give low values 1.01 | locus YHR030C, strain SLT2, hits give low values 0.997 and 1.11 | locus YHR079C, strain IRE1 (second series), hits give low values 0.993 | locus YHR079C, strain IRE1, hits give low values 1.08 | locus YHR094C, strain hxt1, hits give low values 0.987 | locus YHR129C, strain ARP1, hits give low values 0.991 | locus YHR142W, strain chs7, hits give low values 1.02 | locus YHR200W, strain rpn10, hits give low values 0.98 | locus YIL066C, strain RNR3, hits give low values 0.965 | locus YIL073C, strain SPO22, hits give low values 1.08 | locus YIL125W, strain kgd1, hits give low values 0.981 | locus YIR030C, strain dcg1, hits give low values 0.99 | locus YJL092W, strain hpr5, hits give low values 1.01 | locus YJL095W, strain BCK1 (second series), hits give low values 1 | locus YJL095W, strain BCK1, hits give low values 0.964 and 1.07 | locus YJL115W, strain asf1, hits give low values 1.01 | locus YJL129C, strain trk1, hits give low values 1.03 | locus YJL134W, strain LCB3, hits give low values 0.991 | locus YJL154C, strain vps35, hits give low values 0.995 | locus YJL164C, strain tpk1, hits give low values 1.02 | locus YJL166W, strain qcr8, hits give low values 1.04 | locus YJL168C, strain set2, hits give low values 0.991 | locus YJL187C, strain SWE1 (second series), hits give low values 0.941 | locus YJL187C, strain SWE1, hits give low values 1.01 | locus YJR043C, strain POL32, hits give low values 0.983
